Experimental findings from the supplement of paper PMC10338343 are described below.

± gives the standard deviation.

For this assay, the system named is MILI (PIWIL2) piRISC loaded with piRNA #1 (26 nt). Kind of assay: pre-steady-state target cleavage rate (min^-1); guide: piRNA #1 5'p-UGAGGUAGUAGGUUGUAUAGUAUCCA; MIWI and MILI are mouse PIWI proteins and EfPiwi is from a freshwater sponge; tags in brackets are library labels; higher = faster piRNA-guided slicing of the target. Conditions: auxiliary factor: 500 nM mouse GTSF1. In a few lines: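 Cleave-'n-Seq reactions paired 0.1 nM transcribed, DNA-blocked target RNA library with 1 nM active affinity-purified piRISC holding one synthetic guide, plus or minus 500 nM GTSF1 partner protein, in HEPES–potassium acetate buffer at 33 °C for 0–8 or 0–960 min. After sequencing of uncleaved targets and normalisation to depth and weakly complementary targets, the pre-steady-state cleavage rate was taken from a burst-and-steady-state fit. Three trials were pooled, and k3 was capped at 0.0001 min^-1.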
For GGAGACGAUACUAUACACCCUACUACCUCA, the “pre-steady-state target cleavage rate” value turned out to be 0.081 ± 0.0091.

For GGAGUUGGAUACUAUACAACCUACUACCUCA, the “pre-steady-state target cleavage rate” value came out at 0.184 ± 0.023.

For the sequence GGAGUGGUUACUAUACAAGCUACUACCUCA, the “pre-steady-state target cleavage rate” value came to 0.213 ± 0.016.

On to GGAGACCAAACUAUACAACCUACUACCUCA, for which the “pre-steady-state target cleavage rate” value amounted to 0.131 ± 0.036.

In the case of GGAGACCAUACUAUACUACCUACUACCUGA, the “pre-steady-state target cleavage rate” value stood at 0.134 ± 0.019.

As to GGAGACGAUACUAUACAACUCUACUACCUCA, the “pre-steady-state target cleavage rate” value turned out to be 0.00377 ± 0.0022.

On to GGAGAGGAUAGCUAUACAACCUACUACCUCA, for which the “pre-steady-state target cleavage rate” value was found to be 0.035 ± 0.0046.

Turning to GGAGACCUAACUAUACAAGCUAGUACCUCA, the “pre-steady-state target cleavage rate” value is 0.0871 ± 0.019.

With GGAGACGAAACUAUACAACCUACUUCCUCA, the “pre-steady-state target cleavage rate” value stood at 0.0627 ± 0.022.

Take GGAGAGCAUACUAUACAACCUACUAGCUCA: the “pre-steady-state target cleavage rate” value was 0.0696 ± 0.016.

Turning to GGAGUGGAUACUAUACAACCUACUACCAUCA, the “pre-steady-state target cleavage rate” value amounted to 0.0921 ± 0.013.

For the sequence GGAGACCUAUCUAUACAACCUACUACCUGA, the “pre-steady-state target cleavage rate” value was 0.074 ± 0.011.

As for GGAGACCAUACUAGUACAACCUACUACCUCA, the “pre-steady-state target cleavage rate” value is 0.089 ± 0.011.

For the sequence GGAGAGGAAACUAUACAACCUACUAGCUCA, the “pre-steady-state target cleavage rate” value worked out at 0.0535 ± 0.019.

As to GGAGACGAUACUAUACAACCUACUAACCUCA, the “pre-steady-state target cleavage rate” value worked out at 0.194 ± 0.02.

For the sequence GGAGUGGACACUAUACAACCUACUACCUCA, the “pre-steady-state target cleavage rate” value is 0.241 ± 0.025.

With GGAGACCUAUCUAUACAACCUACUACCUUCA, the “pre-steady-state target cleavage rate” value was found to be 0.139 ± 0.017.

GGAGUGGAUACAUAUACAACCUACUACCUCA: the “pre-steady-state target cleavage rate” value worked out at 0.114 ± 0.011.

As to GGAGACCAUACUAUACAACCUACUUCCUGA, the “pre-steady-state target cleavage rate” value is 0.0889 ± 0.02.

Take GGAGUGGUUACUAUACUACCUACUACCUCA: the “pre-steady-state target cleavage rate” value was 0.183 ± 0.01.

With GGAGACCAUACUAUACAACCUAGUACCUCA, the “pre-steady-state target cleavage rate” value was determined as 0.0657 ± 0.013.

In the case of GGAGAGGAUACUAUACAACCUACUUACCUCA, the “pre-steady-state target cleavage rate” value came out at 0.162 ± 0.015.

In the case of GGAGUGGAUAGAAUACAACCUACUACCUCA, the “pre-steady-state target cleavage rate” value is 0.156 ± 0.014.

As to GGAGACGAUUCUAUACAUCCUACUACCUCA, the “pre-steady-state target cleavage rate” value worked out at 0.267 ± 0.018.

On to GGAGACCUAACUGAUACAACCUACUACCUCA, for which the “pre-steady-state target cleavage rate” value was found to be 0.183 ± 0.045.

Consider GGAGACCUUACCUAUACAACCUACUACCUCA, for which the “pre-steady-state target cleavage rate” value was 0.0629 ± 0.016.

In the case of GGAGAGGAUAGUAUACAACCUACUACCACA, the “pre-steady-state target cleavage rate” value was determined as 0.0774 ± 0.011.

As to GGAGACGAUACUAUACAACCUACUCCCUCA, the “pre-steady-state target cleavage rate” value was 0.106 ± 0.017.

As for GGAGACGAUACUAUACUACCAACUACCUCA, the “pre-steady-state target cleavage rate” value was 0.00729 ± 0.0029.

On to GGAGAGGAUACUAUGCAACCUACUACCUCA, for which the “pre-steady-state target cleavage rate” value is 0.214 ± 0.011.

As for GGAGACCUUACUAUACAAGCUACUAGCUCA, the “pre-steady-state target cleavage rate” value was found to be 0.0972 ± 0.02.

Turning to GGAGUGGAUAUUAUACAACCUACUACCUCA, the “pre-steady-state target cleavage rate” value stood at 0.178 ± 0.0094.

Take GGAGACGUUACUAUAGAACCUACUACCUCA: the “pre-steady-state target cleavage rate” value came to 0.154 ± 0.014.

Consider GGAGUGGAUACUAUACAACCUAUACCUCA, for which the “pre-steady-state target cleavage rate” value turned out to be 0.0048 ± 0.002.

Turning to GGAGUGGAUACUCUACAACCUACUACCUCA, the “pre-steady-state target cleavage rate” value was found to be 0.194 ± 0.011.

Regarding GGAGUGGAAACUAUACAAGCUACUACCUCA, the “pre-steady-state target cleavage rate” value was 0.257 ± 0.021.

On to GGAGACCUAACUAUACCACCUACUACCUCA, for which the “pre-steady-state target cleavage rate” value amounted to 0.0944 ± 0.018.

For the sequence GGAGAGGAUACUAUACAUCCUACUUCCUCA, the “pre-steady-state target cleavage rate” value amounted to 0.0107 ± 0.0033.

Turning to GGAGACCAUACUAUACAACGUACAACCUCA, the “pre-steady-state target cleavage rate” value was 0.0214 ± 0.0035.

Consider GGAGGGGAUACUAUACAACCUACUACCUCA, for which the “pre-steady-state target cleavage rate” value was determined as 0.203 ± 0.0091.
